Assay outcomes as filed in PubChem BioAssay.
BaF3 parental: reduces parental Ba/F3 cell viability, JAK2V617F counter-screen | CellTiter-Glo ATP luminescence | inhibition, % at 5.6 µM | 220,000 compounds, 1.1% hits;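 active = inhibition above a per-campaign cutoff, the mean inhibition of all tested compounds plus 3 SD, cut at about 27% in these data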
KLF5 inh: suppresses KLF5 promoter-driven expression; DLD-1 KLF5 promoter-luciferase reporter, luminescence; inhibition, % at 5 µM; 290,000 compounds, 0.23% hits; AID 1700;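 active = inhibition above a per-plate limit of that plate's mean compound inhibition plus 3 SD, cut at about 60% in these data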;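 note: higher means less KLF5 promoter-driven luciferase light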
APP transl inh: APP translation inhibition. SH-SY5Y APP 5'UTR-luciferase reporter, luminescence. inhibition, % at 2 µM. 190,000 compounds, 0.82% hits;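 active = inhibition above a set limit, derived from the sample mean plus 3 SD, cut at about 45% in these data; inconclusive = one replicate passes the limit while the other fails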
IEC-6 tox-1: IEC-6 cytotoxicity, counter-screen for KLF5 inhibitors | luminescence viability | inhibition, % at 5 µM | 290,000 compounds, 0.78% hits; in the data active = inhibition above about 22%
Ba/F3 V617F tox: lowers viability of Ba/F3 cells expressing EpoR and JAK2V617F | ATP luminescence | inhibition, % at 5.6 µM | 220,000 compounds, 1.1% hits | AID 1446;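 active = inhibition above the campaign mean plus 3 SD over all tested compounds, cut at about 24% in these data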;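 note: cytokine-independent growth of Ba/F3 cells driven by EpoR plus mutant JAK2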
aSyn 5UTR inh: MLPCN primary screen, SNCA 5' untranslated region; 300,000 compounds, 0.82% hits; alpha-synuclein 5'UTR reporter, inhibitor activity; AID 1813; inhibition, % (tested at 7.5 µM); in the data active = inhibition above about 60%; inconclusive = no clear call, values can overlap the other calls;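 note: H4 neuroglioblastoma cells stably carrying SNCA 5'UTR luciferase fusion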
KLF5 inh confirm: confirmation of KLF5 inhibitors; shares compounds with KLF5 inh; DLD-1 KLF5 promoter firefly luciferase reporter, luminescence; inhibition, % at 4 µM; 610 compounds, 79% hits;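 active = inhibition above a set limit taken from the earlier primary screen, cut at about 63% in these data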
IEC-6 tox-2: kills rat IEC-6 cells in KLF5 counter-screen; inhibition, % at 4 µM; 610 compounds, 56% hits; IEC-6 rat intestinal cells, viability luminescence; shares compounds with KLF5 inh; AID 1905; in the data active = inhibition above about 23%;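 note: cells exposed to compounds for 48 hours before viability read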
Large screens that a line does not name were inactive (follow-up assays come after a bar, where shown). Compounds with a hit are over-represented: about 2.2% of the library has one in this group of screens.

Oc1[nH]c2ccc(Br)cc2c1N=NC(=S)N1CCOCC1	BaF3 parental 94, KLF5 inh 75, IEC-6 tox-1 88, Ba/F3 V617F tox 95 (no result: APP transl inh) | KLF5 inh confirm 85 | IEC-6 tox-2 56
N#CC1=C(N)Oc2cc(O)ccc2C1c1cccnc1 (configuration not stated)	none
O=c1[nH][nH]cc1C=Nc1cc(Cl)ccc1O	none
CC(C)(C)c1ccc(/C=N/Nc2ccc(C(=O)O)cc2)cc1	KLF5 inh 66, IEC-6 tox-1 24 | KLF5 inh confirm 94 | IEC-6 tox-2 34
COc1cc([C@@H]2c3cc4c(cc3[C@H](O)[C@H]3COC(=O)[C@H]23)OCO4)cc(OC)c1OC	BaF3 parental 93.0, KLF5 inh 83.7, APP transl inh 94.4, Ba/F3 V617F tox 96.8, aSyn 5UTR inh 94.6 (no result: IEC-6 tox-1) | KLF5 inh confirm 92.3
CCCOc1ccccc1C1CC(=O)Nc2cc3c(cc21)OCCO3 (configuration not stated)	BaF3 parental 77, KLF5 inh 66, APP transl inh 94, IEC-6 tox-1 81, Ba/F3 V617F tox 77, aSyn 5UTR inh 103 | KLF5 inh confirm 83 | IEC-6 tox-2 64
CCC(C)NC(=O)NC(=O)N(C1CCCCC1)S(C)(=O)=O (configuration not stated)	none
COc1ccc(Cl)cc1NC(=O)CN(C)CC(=O)Nc1ccccc1N1CCOCC1	BaF3 parental 75.8, KLF5 inh 65.8, APP transl inh 83.2, IEC-6 tox-1 77.1, Ba/F3 V617F tox 83.3, aSyn 5UTR inh 111.8 | KLF5 inh confirm 76.6 | IEC-6 tox-2 57.2
COC(=O)c1ccc(NC(=O)CN2CCN(CCO)CC2)cc1	none (no result: BaF3 parental, APP transl inh, Ba/F3 V617F tox)
Cc1ccccc1OCC(=O)Nc1cccc(C(=O)O)c1	KLF5 inh 95.2, APP transl inh 68.3, aSyn 5UTR inh 105.3 | KLF5 inh confirm 96.0 | IEC-6 tox-2 inactive
Oc1[nH]c2ccccc2c1N=NC(=S)N1CCOCC1	BaF3 parental 59, KLF5 inh 68, IEC-6 tox-1 48, Ba/F3 V617F tox 54 (no result: APP transl inh) | KLF5 inh confirm 89 | IEC-6 tox-2 48
O=C(CN1CCOCC1)Nc1ncc(Cc2ccccc2Cl)s1	none
CCN(CC)S(=O)(=O)c1cccc2cccnc12	none
CN(C)c1ccc(/C=N/Nc2cccc(C(=O)O)c2)cc1	KLF5 inh 75, aSyn 5UTR inh 77 (no result: BaF3 parental, APP transl inh, Ba/F3 V617F tox) | KLF5 inh confirm 109 | IEC-6 tox-2 inactive
CC1CCCCC1NC(=O)CCNC(=O)N1CC(=O)Nc2ccccc21 (configuration not stated)	none (no result: BaF3 parental, APP transl inh, Ba/F3 V617F tox)
CCN(CC)S(=O)(=O)c1cc(OC)ccc1N=Nc1ccc(O)c2ncccc12	KLF5 inh 87, aSyn 5UTR inh inconclusive (no result: BaF3 parental, APP transl inh, Ba/F3 V617F tox) | KLF5 inh confirm 87 | IEC-6 tox-2 inactive
CCOc1ccc(NC(=O)Nc2cccc(C(=O)O)c2)cc1	KLF5 inh 94.3, APP transl inh 70.4, aSyn 5UTR inh 107.7 | KLF5 inh confirm 101.2 | IEC-6 tox-2 inactive
CCOc1ccc(NC(=O)c2ccccn2)cc1	KLF5 inh 79.0, aSyn 5UTR inh 104.3 | KLF5 inh confirm inactive | IEC-6 tox-2 inactive
O=C1C(=O)N(c2nccs2)C(c2ccccc2)/C1=C(\O)c1ccc2c(c1)OCCO2 (configuration not stated)	KLF5 inh 74 (no result: BaF3 parental, APP transl inh, Ba/F3 V617F tox) | KLF5 inh confirm inactive | IEC-6 tox-2 inactive
O=c1cc(-c2ccccc2)[nH]c2ccc(F)cc12	BaF3 parental 74.2, KLF5 inh 68.8, APP transl inh 91.8, IEC-6 tox-1 81.6, Ba/F3 V617F tox 74.9, aSyn 5UTR inh 86.6 | KLF5 inh confirm 82.4 | IEC-6 tox-2 56.6
CCN(CC)S(=O)(=O)c1cccc(C(=O)OCC(=O)NCc2ccccc2OC)c1	none (no result: BaF3 parental, KLF5 inh, APP transl inh, IEC-6 tox-1, Ba/F3 V617F tox)
Cc1nn(-c2nc3ccccc3[nH]2)c(=O)c2ccccc12	BaF3 parental 87, KLF5 inh 110, APP transl inh 74, IEC-6 tox-1 85, Ba/F3 V617F tox 83, aSyn 5UTR inh 115 | KLF5 inh confirm 105 | IEC-6 tox-2 63
Cc1ccccc1N=Nc1c(C)[nH]n(-c2ccccc2)c1=O	none (no result: aSyn 5UTR inh)
COCCN(C(=O)CCC(=O)Nc1ccccn1)C(C(=O)NCCC(C)C)c1ccc(F)cc1 (configuration not stated)	none (no result: BaF3 parental, APP transl inh, Ba/F3 V617F tox)
Clc1ccc2c(c1)C(C1=NCCN1)c1ccccc1CS2 (configuration not stated)	BaF3 parental 69.7, KLF5 inh 80.2, APP transl inh 96.8, IEC-6 tox-1 65.8, Ba/F3 V617F tox 76.2, aSyn 5UTR inh 78.7 | KLF5 inh confirm 89.8 | IEC-6 tox-2 45.9
COc1ccc(OC)c(Nc2cc(C)nc3nc(C)nn23)c1	KLF5 inh 91.7 | KLF5 inh confirm 81.2 | IEC-6 tox-2 inactive
Cc1ccc2nc(NC(=O)[C@H](C)N3C(=O)C4CC=CCC4C3=O)sc2c1 (some centres not stated)	KLF5 inh 74, aSyn 5UTR inh 63 | KLF5 inh confirm inactive | IEC-6 tox-2 inactive
N#C/C(=N\Nc1cccc([N+](=O)[O-])c1)C(=O)c1ccc(Br)cc1	none
CN(C)c1ccc(/C=C(\C#N)c2ccccn2)cc1	KLF5 inh 69, aSyn 5UTR inh 102 | KLF5 inh confirm 66 | IEC-6 tox-2 inactive
O=C(CC1(O)C(=O)N(CCc2ccccc2)c2ccccc21)c1ccccn1 (configuration not stated)	none
CCCNC(=O)c1cc2c3ccccc3n(C)c2s1	none (no result: APP transl inh)
Oc1c(CN2CCN(c3ccccc3)CC2)cc(Br)c2cccnc12	aSyn 5UTR inh 85 (no result: APP transl inh) | KLF5 inh confirm inactive | IEC-6 tox-2 inactive
O=[N+]([O-])c1ccc(N=Nc2c(Cl)cc(O)cc2Cl)cc1	BaF3 parental 95, Ba/F3 V617F tox 81, aSyn 5UTR inh inconclusive (no result: APP transl inh) | KLF5 inh confirm inactive | IEC-6 tox-2 22
CC(=NC1CCCC1)c1c(C)[nH]n(-c2nc3ccccc3s2)c1=O	KLF5 inh 72.2, aSyn 5UTR inh 94.2 | KLF5 inh confirm inactive | IEC-6 tox-2 inactive
CN1CCN(c2ccc(-c3ccc4ccccc4n3)cc2)CC1	KLF5 inh 99, APP transl inh 51, aSyn 5UTR inh 112 | KLF5 inh confirm 104 | IEC-6 tox-2 inactive
COc1cccc(/C=N/NC(=O)c2cc3c(OC)ccc(OC)c3[nH]2)c1O	KLF5 inh 88 (no result: BaF3 parental, APP transl inh, Ba/F3 V617F tox) | KLF5 inh confirm 72 | IEC-6 tox-2 inactive
COc1ccc2nc(C)cc(SCC(=O)NNC(=O)COc3ccccc3)c2c1	none
CCN(c1ccccc1)S(=O)(=O)c1ccc(OC)c(NC(=O)CNCC(C)O)c1 (configuration not stated)	none
CC1(C)N=C(N)N=C(N)N1c1ccc(OCCCOc2ccccc2)c(Cl)c1	BaF3 parental 102, KLF5 inh 77, IEC-6 tox-1 82, Ba/F3 V617F tox 97, aSyn 5UTR inh 78 (no result: APP transl inh) | KLF5 inh confirm 73 | IEC-6 tox-2 66
CCOC(=O)c1sc(NC(=O)c2cc3c(s2)CCC(C)C3)nc1C (configuration not stated)	KLF5 inh 85.8 | KLF5 inh confirm 88.0 | IEC-6 tox-2 inactive
Nc1c(C(=O)Nc2cccc(C(=O)O)c2)sc2nc3c(cc12)CCCC3	KLF5 inh 83.7, aSyn 5UTR inh 76.6 (no result: BaF3 parental, APP transl inh, Ba/F3 V617F tox) | KLF5 inh confirm 90.1 | IEC-6 tox-2 inactive
Cc1ccc(C(=O)NCC#N)cc1	none
CC(=O)CSc1ccc(-c2nc3cc(C)c(C)cc3[nH]2)cn1	KLF5 inh 64.1, aSyn 5UTR inh 120.6 | KLF5 inh confirm 72.7 | IEC-6 tox-2 inactive
O=C1Nc2ccc(Br)cc2/C1=C/c1ccc(C(=O)O)cc1	none (no result: BaF3 parental, APP transl inh, Ba/F3 V617F tox)
COC(=O)c1ccc2nc(Nc3nc4ccc(F)cc4s3)sc2c1	KLF5 inh 94, aSyn 5UTR inh 75 | KLF5 inh confirm 101 | IEC-6 tox-2 inactive
Cc1cccc(NC(=O)CSc2nnc(NC(=O)c3ccco3)s2)c1	none
